Measured values taken from PubChem BioAssay (NCI).
The panel holds about 83,000 compounds, 20% with a hit somewhere; the sample as a whole holds those more often.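 The endpoint reported here, percent growth, reads 100 for growth as untreated, 0 for no net growth and -100 for all cells dead.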 The source made the active and inactive calls. Rule for the calls: active = growth percent below 10; inactive = the rest.

Tests used:
Assay in all cases: NCI-60 one-dose screen, 48 h (100 = growth as untreated, 0 = no growth, -100 = all killed)
Settings in all cases: 10 µM
DU-145 prostate = tested on: DU-145 prostate
MALME-3M melanoma = tested on: MALME-3M melanoma
MDA-MB-231 breast = tested on: MDA-MB-231 breast
RXF 393 renal = tested on: RXF 393 renal
SF-268 CNS = tested on: SF-268 CNS
SF-295 CNS = tested on: SF-295 CNS
SF-539 CNS = tested on: SF-539 CNS
UACC-257 melanoma = tested on: UACC-257 melanoma
M14 melanoma = tested on: M14 melanoma
K-562 leukemia = tested on: K-562 leukemia

Measured: growth

CC1(C)CC[C@]2(C(=O)N3CCOCC3)CC[C@]3(C)C(=CC[C@@H]4[C@@]5(C)CC[C@H](NCO)C(C)(C)[C@@H]5CC[C@]43C)[C@H]2C1
active: DU-145 prostate -89.4% | MALME-3M melanoma -96.6% | MDA-MB-231 breast -97.6% | RXF 393 renal -95% | SF-268 CNS -76.5% | SF-295 CNS -87.2% | SF-539 CNS -96.8% | UACC-257 melanoma -93.9% | M14 melanoma -84.6%

CN1CCN(c2ccc(C(=O)/C=C/c3cc(C(F)(F)F)ccc3Cl)cc2)CC1
active: DU-145 prostate -62.5% | K-562 leukemia 2.76% | MALME-3M melanoma -95.4% | MDA-MB-231 breast -95.1% | SF-268 CNS 1.69% | SF-295 CNS -89.3% | SF-539 CNS -100% | UACC-257 melanoma -79.7% | M14 melanoma -84.9%

Cc1nn(-c2ccccc2)c2ncn(CC(=O)N/N=C/c3c[nH]c4ccccc34)c(=O)c12
inactive: DU-145 prostate 99.6% | K-562 leukemia 84.2% | MALME-3M melanoma 69% | RXF 393 renal 89.5% | SF-268 CNS 73.5% | SF-295 CNS 88.7% | SF-539 CNS 84.6% | UACC-257 melanoma 94.3% | M14 melanoma 92.3%

Cc1ccc(-c2cc(-c3cc4ccccc4nc3Cl)[nH]c(=S)n2)cc1
inactive: DU-145 prostate 63.7% | K-562 leukemia 18.6% | MALME-3M melanoma 46% | RXF 393 renal 28.1% | SF-268 CNS 77.8% | SF-295 CNS 45.1% | SF-539 CNS 55.7% | UACC-257 melanoma 66.5% | M14 melanoma 15.9%

COc1ccc(C=CC(=O)c2ccc(-n3c(C)nc4c(cnn4-c4ccccc4)c3=O)cc2)cc1
inactive: DU-145 prostate 83.2% | K-562 leukemia 12.4% | MALME-3M melanoma 60.6% | RXF 393 renal 84.4% | SF-268 CNS 92.4% | SF-295 CNS 65.6% | SF-539 CNS 77.6% | UACC-257 melanoma 74.6% | M14 melanoma 53.1%

O=C1Nc2cc(Cl)ccc2/C1=C/c1cccc(OCc2ccc(Br)cc2F)c1
active: DU-145 prostate 4.44% | K-562 leukemia 1.92% | RXF 393 renal -15.1% | SF-268 CNS 9.99% | SF-295 CNS 5.06% | SF-539 CNS -6.14% | M14 melanoma -32.6%
inactive: MALME-3M melanoma 33.8% | UACC-257 melanoma 45.9%

O=c1nc(-c2ccccc2)cc(-c2cc3ccccc3nc2Cl)[nH]1
inactive: DU-145 prostate 38.4% | MALME-3M melanoma 54.9% | SF-268 CNS 38.2% | SF-295 CNS 42.2% | UACC-257 melanoma 91.2%
active: K-562 leukemia -11.9% | RXF 393 renal -16.1% | SF-539 CNS -47.4%

CCOC(=O)C1=C(N)N(c2ccc(Cl)cc2)C2=C(C(=O)CC(C)(C)C2)C1c1ccc(N2CCOCC2)cc1 (stereo not drawn)
inactive: DU-145 prostate 99% | MALME-3M melanoma 93.9% | MDA-MB-231 breast 87.3% | RXF 393 renal 98.6% | SF-268 CNS 89.7% | SF-295 CNS 89.3% | SF-539 CNS 100% | UACC-257 melanoma 106%

COc1ccc2nc(Cl)c(-c3cc(-c4ccccc4)nc(=S)[nH]3)cc2c1
inactive: DU-145 prostate 72.6% | K-562 leukemia 24.8% | MALME-3M melanoma 45.3% | RXF 393 renal 46.2% | SF-268 CNS 67.9% | SF-295 CNS 50.9% | SF-539 CNS 63.5% | UACC-257 melanoma 38.2%

O=c1[nH]n(C(=S)N/N=C/c2ccc(F)cc2)c(=O)c2ccccc12
active: SF-539 CNS -50.9%
inactive: DU-145 prostate 68.9% | K-562 leukemia 11.2% | MALME-3M melanoma 80.4% | RXF 393 renal 57.3% | SF-268 CNS 104% | SF-295 CNS 74.4% | UACC-257 melanoma 95%

O=C1Nc2cc(Cl)ccc2/C1=C/c1cccc(OCc2ccccc2)c1
active: DU-145 prostate 3.5% | K-562 leukemia 5.55% | MALME-3M melanoma 7.06% | RXF 393 renal -3.3% | SF-268 CNS -11.4% | SF-295 CNS 1.81% | SF-539 CNS -56.8% | UACC-257 melanoma 1.39% | M14 melanoma -18.1%

COc1ccc2nc(Cl)c(-c3cc(-c4ccccc4)nc(=O)[nH]3)cc2c1
inactive: DU-145 prostate 26.1% | MALME-3M melanoma 83.3% | RXF 393 renal 58.5% | SF-268 CNS 60.2% | SF-295 CNS 64.4% | SF-539 CNS 11.3% | UACC-257 melanoma 105% | M14 melanoma 81.9%
active: K-562 leukemia 4.96%

O=C(c1ccc([N+](=O)[O-])c([N+](=O)[O-])c1O)n1[nH]c(=O)c2ccccc2c1=O
inactive: DU-145 prostate 25.4% | K-562 leukemia 12.8% | MALME-3M melanoma 71.7% | RXF 393 renal 66.7% | SF-268 CNS 76.9% | SF-295 CNS 90.9% | SF-539 CNS 66.6% | UACC-257 melanoma 79.9% | M14 melanoma 78.6%

Cc1ccc(C(=O)NCCCNc2nc(Nc3ccc(N4CCN(C)CC4)cc3)nc3ccsc23)cc1
active: MALME-3M melanoma -94.8% | RXF 393 renal -53.1% | SF-539 CNS -89.9% | UACC-257 melanoma -17.7%
inactive: DU-145 prostate 58.7% | MDA-MB-231 breast 44.4% | SF-268 CNS 60.4% | SF-295 CNS 44.8%

COc1ccc2[nH]c(O)c(N=NC(=O)c3cc(-c4ccc(C)cc4)nc4ccccc34)c2c1
inactive: DU-145 prostate 90.8% | MALME-3M melanoma 103% | MDA-MB-231 breast 98.3% | RXF 393 renal 92.4% | SF-268 CNS 80.2% | SF-295 CNS 108% | SF-539 CNS 92.3% | UACC-257 melanoma 91.2%

Cc1ccc(NC(=O)c2ccc(-n3c(=O)[nH]c4ccccc4c3=O)cc2)cc1
inactive: DU-145 prostate 102% | MALME-3M melanoma 84.8% | MDA-MB-231 breast 64.6% | RXF 393 renal 54.3% | SF-268 CNS 84.4% | SF-295 CNS 91.9% | SF-539 CNS 38% | UACC-257 melanoma 122%

COc1ccc2nc(Cl)c(-c3cc(-c4ccccc4)nc(N)n3)cc2c1
inactive: DU-145 prostate 33.3% | MALME-3M melanoma 61% | SF-268 CNS 58.8% | SF-295 CNS 30.4% | UACC-257 melanoma 71.6% | M14 melanoma 44.1%
active: K-562 leukemia 0.267% | RXF 393 renal -19.8% | SF-539 CNS -45.6%

Cc1cccc2cc(-c3cc(-c4ccccc4)nc(=O)[nH]3)c(Cl)nc12
inactive: DU-145 prostate 91.7% | K-562 leukemia 44.3% | MALME-3M melanoma 96.6% | RXF 393 renal 88.3% | SF-268 CNS 96.3% | SF-295 CNS 76% | SF-539 CNS 78.1% | UACC-257 melanoma 99.7% | M14 melanoma 98.6%

NC1=NC(c2ccccc2Cl)N=C(Nc2nn[nH]n2)N1 (stereo not drawn)
inactive: DU-145 prostate 106% | K-562 leukemia 100% | MALME-3M melanoma 101% | RXF 393 renal 113% | SF-268 CNS 101% | SF-295 CNS 101% | SF-539 CNS 103% | UACC-257 melanoma 106% | M14 melanoma 106%

O=C(CSc1ccc(-c2ccc(Cl)cc2)nn1)Nc1ccc(Cl)c(C(F)(F)F)c1
inactive: DU-145 prostate 80% | MALME-3M melanoma 54.1% | RXF 393 renal 71.1% | SF-268 CNS 73.7% | SF-295 CNS 56.3% | SF-539 CNS 60.7% | UACC-257 melanoma 67.7% | M14 melanoma 50.6%
active: K-562 leukemia 9.36%

Cc1ccc(-c2ccc(SCC(=O)Nc3ccc(Cl)c(C(F)(F)F)c3)nn2)cc1
active: K-562 leukemia 4.76% | RXF 393 renal -32.5% | SF-539 CNS -35.1% | M14 melanoma 2.2%
inactive: DU-145 prostate 23.9% | MALME-3M melanoma 38.7% | SF-268 CNS 38.6% | SF-295 CNS 13.2% | UACC-257 melanoma 57.6%

Cc1ccc(C(=O)Nc2ccc(-n3c(C)nc4c(cnn4-c4ccccc4)c3=O)cc2)cc1
inactive: DU-145 prostate 84.9% | K-562 leukemia 31.2% | MALME-3M melanoma 67.7% | RXF 393 renal 87.9% | SF-268 CNS 96.3% | SF-295 CNS 50.6% | SF-539 CNS 81.4% | UACC-257 melanoma 42% | M14 melanoma 73.2%

CN1CCN(c2ccc(Nc3nc(NCCNC(=O)c4ccc(C(F)(F)F)cc4)c4sccc4n3)cc2)CC1
active: MALME-3M melanoma -100% | MDA-MB-231 breast -36.1% | RXF 393 renal -82.2% | SF-295 CNS -62.7% | SF-539 CNS -99.7% | UACC-257 melanoma -93.4%
inactive: DU-145 prostate 45.7% | SF-268 CNS 21.8%

S=c1nc(-c2ccccc2)cc(-c2cc3ccccc3nc2Cl)[nH]1
inactive: DU-145 prostate 90.5% | K-562 leukemia 14.2% | MALME-3M melanoma 66.4% | RXF 393 renal 91.2% | SF-268 CNS 70.5% | SF-295 CNS 55.8% | SF-539 CNS 72.3% | UACC-257 melanoma 81.6% | M14 melanoma 36.7%

O=C1Nc2ccc(F)cc2/C1=C/c1cccc(OCc2ccccc2)c1
inactive: DU-145 prostate 30.4% | MALME-3M melanoma 32.3% | SF-268 CNS 29.9% | SF-295 CNS 35.4% | SF-539 CNS 19.8% | UACC-257 melanoma 26.6% | M14 melanoma 17.3%
active: K-562 leukemia 6.34% | RXF 393 renal -15.9%

CN1CCc2c(sc3ncnc(N/N=C/c4cn(-c5ccccc5)nc4-c4ccc(Br)cc4)c23)C1
inactive: DU-145 prostate 56.2% | K-562 leukemia 18.5% | MALME-3M melanoma 29.5% | RXF 393 renal 83.6% | SF-268 CNS 67.2% | SF-295 CNS 72.9% | SF-539 CNS 15.7% | UACC-257 melanoma 29.9% | M14 melanoma 19.4%

Cc1ccc(/C=C(\C#N)n2nnc3c(F)cccc32)cc1
active: MDA-MB-231 breast -18.1% | RXF 393 renal -4.78% | SF-539 CNS -27.9%
inactive: DU-145 prostate 13.9% | MALME-3M melanoma 34.7% | SF-268 CNS 24.3% | SF-295 CNS 16% | UACC-257 melanoma 38.6%

Cc1nc2c(cnn2-c2ccccc2)c(=O)n1-c1ccc(NC(=O)c2ccc(F)cc2)cc1
inactive: DU-145 prostate 80.7% | K-562 leukemia 27.2% | MALME-3M melanoma 68.4% | RXF 393 renal 79.1% | SF-268 CNS 88.9% | SF-295 CNS 39.6% | SF-539 CNS 85.5% | UACC-257 melanoma 31.8% | M14 melanoma 62.9%
